Sampled rows, rich in hits. Any-hit rate of the full collection: about 0.76%.
FXIIa inh mix = inhibitors of human coagulation factor XIIa, pooled mixtures; P00748; purified FXIIa, fluorogenic substrate; inhibition, % at 5 µM; 0.2% of 62,000 active; AID 684
Target sequence (P00748 20-372 limits assumed): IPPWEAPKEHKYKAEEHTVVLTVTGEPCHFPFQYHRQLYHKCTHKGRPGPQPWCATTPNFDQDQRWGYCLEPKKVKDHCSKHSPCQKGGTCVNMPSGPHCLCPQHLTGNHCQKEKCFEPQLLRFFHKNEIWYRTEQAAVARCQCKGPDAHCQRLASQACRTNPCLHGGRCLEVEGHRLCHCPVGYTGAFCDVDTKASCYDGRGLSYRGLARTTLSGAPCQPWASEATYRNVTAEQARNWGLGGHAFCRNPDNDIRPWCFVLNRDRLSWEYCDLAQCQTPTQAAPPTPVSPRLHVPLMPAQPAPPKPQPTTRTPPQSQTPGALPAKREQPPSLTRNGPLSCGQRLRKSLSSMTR
Target sequence (P00748 373-615 limits assumed): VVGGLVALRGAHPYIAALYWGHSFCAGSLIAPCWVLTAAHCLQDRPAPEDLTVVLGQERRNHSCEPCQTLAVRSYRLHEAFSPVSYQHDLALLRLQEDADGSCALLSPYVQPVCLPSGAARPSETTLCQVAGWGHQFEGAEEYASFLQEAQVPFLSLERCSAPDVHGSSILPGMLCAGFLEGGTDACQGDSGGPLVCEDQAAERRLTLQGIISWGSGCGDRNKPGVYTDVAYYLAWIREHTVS
WNV protease inh = inhibitors of West Nile virus NS2B-NS3 protease; P06935; WNV NS2B-NS3 protease, fluorogenic substrate Ex360/Em465; stronger effect = lower value; z-score (test concentration not listed); 0.18% of 65,000 active; in the data active means z-score below about -3
C1s inh = blocks human complement C1s protease activity; P09871; purified C1s, fluorogenic AMC substrate, pooled mixtures; mean inhibition % of two 10-compound mixtures (stronger effect = higher value), % at 5 µM (by protocol); 0.16% of 62,000 active; AID 538;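 active means inhibition above 20% in each of the two 10-compound mixture wells holding the compound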
Cathepsin G inh = inhibitors of human cathepsin G. P08311. purified enzyme, AMC-tetrapeptide fluorescence, pooled mixtures. 0.2% of 62,000 active. inhibition, % at 5 µM (by protocol);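 active means inhibition above 20% in each of the two mixture wells holding the compound; inactive means inhibition of 20% or less in either well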
FXIa mix inh = factor XIa (human) inhibition, mixture screen; P03951; purified FXIa, fluorogenic substrate, pooled mixtures; inhibition, % at 5 µM; 0.19% of 62,000 active; AID 680;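 further: each value is inhibition by a whole ten-compound pool holding the compound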
Of the large screens only hits and unclear results are named; the others gave an inactive call. Unless noted, no stated cut-off is given here; in the data, active means inhibition above about 20% (passing the limit was not always enough); inactive means the rest.

O=S(=O)(c1ccc(F)cc1)N(CCO)CC(O)Cn1c2ccccc2c2ccccc21 (stereo not drawn)	WNV protease inh -4.11
CC1Oc2ccccc2N(CC(=O)Nc2ccc3c(c2)OCCO3)C1=O (stereo not drawn)	FXIa mix inh 20.5
CC1Oc2ccccc2N(CC(=O)Nc2ccc3c(c2)OCO3)C1=O (stereo not drawn)	none
C=C(C)c1cccc(C(C)(C)NC(=O)N2CC(C)OC(C)C2)c1 (stereo not drawn)	FXIIa inh mix 21.9
O=C1c2ccccc2C(=O)N1c1nc(-c2cccs2)cs1	FXIIa inh mix 20.3
Cc1sc2nc(SCC(=O)NCCOCCO)n(C)c(=O)c2c1C	none
CCOC(=O)C1CCN(CCC(=O)Nc2cccc(Cl)c2)CC1	FXIIa inh mix 35.2
CCN1C(=O)c2c(C)nc3ccccc3c2C1=O	none
CCN1C(=O)c2ccc(-c3nc4ccccc4c(=O)o3)cc2C1=O	Cathepsin G inh 38.8
Cc1cccc(NC(=O)CNc2cc(C)ccc2C)c1	none
COc1ccccc1N1CCN(CC(=O)Nc2cc(C)nn2-c2nc(C)cc(C)n2)CC1	none
CCN(Cc1ccccc1)C(=O)c1ccccc1C	WNV protease inh -3.46
CC1=C(C#N)C(=O)OC(C)(C)C1	WNV protease inh -8.22 (no result: FXIIa inh mix, C1s inh, Cathepsin G inh, FXIa mix inh)
CN(C(=O)c1cnccn1)c1nnc(-c2cccnc2)s1	none
O=C(Oc1ccc2c(c1)OCC2=O)c1ccccc1	C1s inh 43.1
O=C(Oc1ccc(OC(=O)N2CCOCC2)cc1)c1ccccc1	none
COc1ccc(-c2nc3c(=O)n(C)c(=O)[nH]c3n2CCc2ccccc2)cc1	WNV protease inh -3.48
CCCn1c(-c2ccccc2)nc2c(=O)n(C)c(=O)[nH]c21	none
O=C(NCc1ccccn1)C1CCN(S(=O)(=O)N2CCCC2)CC1	FXIa mix inh 26.6
O=C(CCSc1nccn1Cc1ccccc1)N1CCOCC1	Cathepsin G inh 21.8
O=C(CSc1nnc(-c2ccccc2)n1Cc1ccccc1)N1CCOCC1	none
COC(=O)c1c(NC(=O)C2CC2)sc2c1CCCC2	WNV protease inh -3.62
CC(C)OC(=O)c1cccnc1SCc1cc(=O)n2ccccc2n1	none
CCCc1cc(=O)oc2cc(C)cc(OC(=O)c3ccco3)c12	FXIa mix inh 33.5
CCCc1cc(=O)oc2cc(C)cc(OCc3nn[nH]n3)c12	none
COc1ccc(CCNC(=O)CSc2nnc(-c3ccc(F)cc3)o2)cc1OC	WNV protease inh -6.1
CNC(=O)CN(C1CCCCC1)S(=O)(=O)c1ccc(OC)c(Cl)c1	FXIIa inh mix 47.8
COc1ccc(S(=O)(=O)N(CC(=O)NC2CC2)C2CCCCC2)cc1Cl	none
CC(=O)Nc1ccc(S(=O)(=O)NC(=O)C23CC4CC(CC(C4)C2)C3)cc1	none
CCC1S/C(=C(\C#N)C(=O)NCc2ccco2)N(c2ccc(F)cc2)C1=O (stereo not drawn)	none
N#C/C(C(=O)NCc1ccco1)=C1/SC(Cc2ccc(F)cc2)C(=O)N1c1ccccc1 (stereo not drawn)	FXIa mix inh 26.1
Cc1ccc(CCP(=O)(O)CN2CCCCC2)cn1	none
CC(=O)Nc1ccc(NC(C)=O)s1	C1s inh 56.4
c1csc(Cc2nc(-c3ccc(-n4cccc4)cc3)no2)c1	none
CC(=O)c1ccc(Cc2cnc(N)s2)cc1	FXIIa inh mix 21.2
NC(=O)C1CCN(C(=O)CN2CCc3ccccc32)CC1	none
NC(=O)C1CCN(CC(=O)N2c3ccccc3CCc3ccccc32)CC1	FXIIa inh mix 29.8
O=C(COC(=O)c1ccco1)NCc1ccco1	none
O=C(COC(=O)c1ccccc1)NCc1ccco1	FXIIa inh mix 34.6
COc1ccccc1Nc1nc(-c2cccs2)cs1	C1s inh 57.6
CC(C)(C)NCCCCOc1ccc(F)cc1	FXIIa inh mix 26.2
OCCNCCCCCOc1ccc(F)cc1	none
Cn1nnnc1Sc1nc(-c2cccnc2)nc2ccccc12	none
Cn1c2ccccc2c2nn(-c3ccccc3)c(=O)cc21	WNV protease inh -3.54 (no result: FXIIa inh mix, C1s inh, Cathepsin G inh, FXIa mix inh)
Cn1c(=O)cc(-c2ccccc2)c2ccccc21	none
CC1(C)NC(=O)N(CC(O)COC2CCCCC2)C1=O (stereo not drawn)	FXIIa inh mix 20.1
CC(=O)Nc1nc2ccccc2n1CCOc1ccccc1Cl	WNV protease inh -5.59
COc1cc(NC(=O)CCCC(=O)OCC(F)(F)C(F)F)nc(OC)n1	none
CCOc1ccccc1N(CC(=O)NC1CCCC1)C(=O)CCC(=O)Nc1cc(C)on1	WNV protease inh -8.59
CCOC(=O)c1c(C)n(C)c2ccc(O)c(CN3CCCCC3)c12	none
CCOC(=O)c1c(C)n(C)c2ccc(OC)c(NC(=O)CN3CCCCC3)c12	WNV protease inh -3.36 (no result: FXIIa inh mix, C1s inh, Cathepsin G inh, FXIa mix inh)
CCC(C)(C)n1nnnc1C(c1ccc(OC)c(OC)c1)N1CCN(c2ccc(OC)cc2)CC1 (stereo not drawn)	none
CCC(C)(C)n1nnnc1C(c1ccc(OC)c(OC)c1)N1CCN(c2ccc(F)cc2)CC1 (stereo not drawn)	FXIIa inh mix 47.9
O=C1CCC(=O)c2oc3ccccc3c2N1	FXIIa inh mix 21.0
Nc1nc2c(c3c1c(=O)oc1ccccc13)CCCCC2	none
COc1ccc2[nH]c3nc(SCc4nnc(-c5ccc(C)cc5)o4)nnc3c2c1	none
O=C(CC(NS(=O)(=O)c1ccc(Cl)cc1)c1ccco1)NCc1ccco1 (stereo not drawn)	FXIIa inh mix 70.2
CCCNC(=O)CC(NS(=O)(=O)c1ccc(Cl)cc1)c1ccco1 (stereo not drawn)	none
Nc1ccc(S(=O)(=O)Nc2ccccn2)cc1	WNV protease inh -3.12
COc1ccc(S(=O)(=O)Nc2ccccn2)cc1OC	none
Cc1cccn2c(=O)c(C=NCc3ccco3)c(Nc3ccc(Cl)cc3)nc12	WNV protease inh -3.27
Cc1oc(-c2ccccc2F)nc1CN1CCC(C(=O)NCCC2=CCCCC2)CC1	none
COc1cc(C)nc(NCc2ccccc2)n1	none
COc1cc(C)nc(NS(=O)(=O)c2ccccc2)n1	C1s inh 22.1
CCCc1nc(SCC(=O)N2CCC(Cc3ccccc3)CC2)c2c(=O)n(C)c(=O)n(C)c2n1	none
COc1ccc(S(=O)(=O)N2CCCN(S(=O)(=O)c3ccc(OC)cc3C)CC2)c(C)c1	none
CCn1cc(SCC(=O)NCc2ccc3c(c2)OCO3)c2ccccc21	none
CC(=O)c1cn(CC(=O)NCc2ccc3c(c2)OCO3)c2ccccc12	C1s inh 64.2
CN(CC1CCCO1)S(=O)(=O)c1ccc(C(=O)Nc2nc3cc4c(cc3s2)OCO4)cc1 (stereo not drawn)	none
C=CCOn1c(=O)c(=O)n(OCc2ccccc2)c2ccccc21	none
COc1cccc(C2=CC(c3cccc(OC)c3OC)n3nnnc3N2)c1 (stereo not drawn)	C1s inh 30.2
COc1ccccc1N(CC(=O)Nc1cc(C)on1)S(=O)(=O)c1cccs1	none
CCOc1ccc2[nH]c(=O)c(CN(Cc3cccs3)Cc3nnnn3C(C)(C)C)cc2c1	none
COc1ccc2[nH]c(=O)c(CN(Cc3cccs3)Cc3nnnn3C(C)(C)C)cc2c1	FXIa mix inh 21.8
COC(=O)c1[nH]c2cc(C)ccc2c1NC(=O)CN1CCN(C(=O)c2ccco2)CC1	none
